Holding throughout (test): NCI-60 one-dose screen, 48 h (100 = growth as untreated, 0 = no growth, -100 = all killed)
Holding throughout (details): 10 µM unless noted

Assay [1] has as its system SR leukemia.
Assay [2] relates to RPMI-8226 leukemia.
For assay [3], the system named is OVCAR-8 ovarian.
For assay [4], the system named is OVCAR-5 ovarian.
The subject of assay [5] is OVCAR-4 ovarian.
For assay [6], the system named is SK-OV-3 ovarian.
The subject of assay [7] is IGROV1 ovarian.
Assay [8] concerns OVCAR-3 ovarian.
For assay [9], the system named is HS 578T breast.
In assay [10] the test system is NCI/ADR-RES ovarian.

Compounds without any hit were thinned out: in the full panel of roughly 83,000, 20% have a hit.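 96-well plates, one dose, 48 hours. Percent growth reported; active if below 10.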 Unmarked numbers belong to inactive results. The source made the active and inactive calls.

For `CCC[CH2][Sn]1([CH2]CCC)[O]C2C(CO)OC(n3ccc(N)nc3=O)C2[O]1` (stereo not given), the growth was -30.5% (active) in assay [1]; -28.7% (active) in assay [2]; -44.7% (active) in assay [3]; -41.9% (active) in assay [4]; -53% (active) in [5]; 28.2% in assay [6]. Besides, the growth in [7] is -23% (active); in assay [8], -90.8% (active); in assay [9] it was -12.4% (active); in [10], 24.8%.

For `O=C(c1ccccc1)C(Br)[N+](=O)[O-]` (stereo not given), the growth is 5.17% (active) in assay [1]; 75.9% in assay [2]; 83.9% in assay [3]; 96.4% in assay [4]; 104% in assay [5]; 79.9% in assay [6]. In addition, the growth in assay [7] is 103%; in [8], 101%; in assay [9], 91.3%; in assay [10], 101%.

Take `O=[N+]([O-])c1ccc2c(c1)Cc1ccccc1-2`: the growth is 91.4% in assay [1]; 121% in assay [2]; 98.9% in assay [3]; 91.3% in assay [4]; 97.3% in assay [5]; 112% in assay [6]. For the same compound, the growth is 94.7% in [7], 103% in assay [8], 102% in [9] and 99% in [10].

As for `O=[n+]1c2ccccc2n([O-])c2cc(Cl)ccc21`, the growth in assay [1] was 1.27% (active); in assay [2] it was 73.8%; in [3], 43%; in assay [4], 108%; in [5] it was 40.3%; in assay [6], 87.7%. Further, the growth was 65.6% in assay [7], 44.6% in [8], 88.8% in assay [9] and 59.6% in [10].

On to `O=C1/C(=C/c2ccccc2)CCC/C1=C\c1ccccc1`, for which the growth in assay [1] was 67.4%; in assay [2], -3.31% (active); in assay [3], 91.7%; in assay [4], 120%; in assay [5], 94.1%; in [6], 99.6%. For the same compound, the growth in [7] was 80%; in assay [8] it was 65.1%; in assay [9], 101%; in [10] it was 95.2%.

As to `CCCCCCCCCCCCNCCCc1ccccc1`, the growth in assay [1] is -34.3% (active); in assay [2], 6.17% (active); in assay [3], 79.3%; in [4], 81.2%; in [5] it was 46.5%; in [6], 103%. The growth in assay [7] is 75.4%; in assay [8], 83%; in assay [9] it was 88.6%; in assay [10], 75.1%.

In the case of `CCCCCCCCCCCC(=O)OC(C)C(=O)NCCCC` (stereo not given), the growth in assay [1] is 85.7%; in assay [2], 104%; in [3], 100%; in assay [4], 107%; in assay [5], 108%; in [6] it was 102%. In addition, the growth in assay [7] was 107%; in assay [8], 107%; in assay [9], 101%; in assay [10], 101%.

On to `CC1=CC(=NC(=O)CBr)C=C/C1=N\S(=O)(=O)c1ccccc1`, for which the growth is 58.3% in [1]; 84.5% in [2]; 66.6% in assay [3]; 122% in assay [4]; 50.6% in assay [5]; 91.7% in [6]. Moreover, the growth in assay [7] is -3.37% (active); in assay [8], 8.58% (active); in assay [9], 89.1%; in assay [10] it was 89.4%.

On to `O=C1c2ccccc2C(=O)c2c(O)c(Cl)cc(O)c21`, for which the growth is 62% in [1]; 96.4% in [2]; 58.2% in assay [3]; 92.6% in [4]; 84.3% in [5]; 99.5% in assay [6]. Besides, the growth in assay [7] was 81.1%; in assay [8], -17.9% (active); in [9], 106%; in assay [10], 93.7%.

With `O=C(NNc1ccccc1)OCc1ccccc1`, the growth in assay [1] was 47.1%; in assay [2], 64.2%; in [3], 61.4%; in assay [4], 53.1%; in [5], 112%; in assay [6], 105%. The growth in assay [7] was 58.7%; in assay [8] it was 91.4%; in [9] it was 91.8%; in assay [10], 55.2%.

`Cc1cc2cccnc2c2ncccc12`: the growth in [1] is 6.21% (active); in assay [2], 13.4%; in [3] it was 13%; in assay [4] it was 45.6%; in assay [5], 14.4%; in [6] it was 1.57% (active). Further, the growth in assay [7] is 29.1%; in [8] it was 33.8%; in assay [9] it was 61.3%; in [10], 11.2%.

Take `CC(/C=N/NC(N)=S)Cc1ccc(C(C)C)cc1` (stereo not given): the growth was 135% in [1]; 104% in assay [2]; 79.3% in [3]; 86.6% in assay [4]; 29.8% in assay [5]; 85.8% in assay [6]. For the same compound, the growth in assay [7] is 25.7%; in [8] it was 77.7%; in [9] it was 71.7%; in assay [10], 64.4%.

Take `CC(=O)c1ccc2c(c1)CCc1ccccc1-2`: the growth in assay [1] was 103%; in [2], 108%; in assay [3], 109%; in assay [4] it was 88.9%; in [5], 98.8%; in assay [6], 101%. The growth in [7] was 119%; in [8], 125%; in assay [9], 103%; in assay [10] it was 119%.

With `CCSc1nc2ccccc2o1`, the growth was 94.2% in assay [1]; 104% in assay [2]; 103% in assay [3]; 101% in [4]; 101% in [5]; 104% in assay [6]. The growth was 90.1% in assay [7], 111% in [8], 102% in assay [9] and 108% in assay [10].

Take `COC(=O)C(=[N+]=[N-])C(=O)c1ccc([N+](=O)[O-])o1`: the growth in [1] was 58.4%; in [2] it was 78.8%; in [3], 82%; in assay [4], 110%; in [5] it was 106%; in assay [6] it was 97.2%. The growth is 97.6% in [7], 88.3% in assay [8], 90.3% in assay [9] and 93.1% in assay [10].

Take `CN(C)CCN(C)CC(C)(C)C(=O)/C=C/c1ccc(Cl)c(Cl)c1`: the growth is -25.9% [100 µM] (active) in assay [1]; -30.6% [100 µM] (active) in assay [2]; -86.5% [100 µM] (active) in [3]; -93.4% [100 µM] (active) in [4]; -98.5% [100 µM] (active) in [5]; -97.7% [100 µM] (active) in assay [6]. Moreover, the growth is -92.2% [100 µM] (active) in [7], -98.4% [100 µM] (active) in [8], -39.5% [100 µM] (active) in assay [9] and -47.2% [100 µM] (active) in [10].

In the case of `CCOC(=O)/C(=C\c1ccc2ccccc2c1)P(=O)(OCC)OCC`, the growth in assay [1] is -19.4% (active); in [2], -25.3% (active); in assay [3], 20.1%; in assay [4], 56.9%; in assay [5], 62%; in [6], 113%. Further, the growth in assay [7] is 56%; in assay [8] it was 27.4%; in [9] it was 16.7%; in assay [10], 10.4%.

For the compound `S=C(SSC(=S)N1CCOCC1)N1CCOCC1`, the growth was 31.4% in assay [1]; 76.9% in [2]; 96.8% in assay [3]; 106% in [4]; 65.7% in assay [5]; 102% in [6]. The growth is 29.1% in assay [7], 74.6% in assay [8], 97.7% in assay [9] and 106% in assay [10].

As for `COc1ccc2c(c1)c(CC(=O)O)c(C)n2C(=O)c1ccc(Cl)cc1`, the growth in [1] is 106%; in assay [2], 83.8%; in assay [3] it was 104%; in [4], 105%; in assay [5] it was 102%; in assay [6], 119%. The growth in assay [7] was 99%; in assay [8], 125%; in assay [9] it was 97.8%; in assay [10] it was 98%.

In the case of `O=C1Nc2ccc(Br)cc2C1=O`, the growth in [1] is 81.9%; in assay [2] it was 96.4%; in assay [3], 100%; in assay [4], 103%; in assay [5] it was 93.2%; in [6] it was 93.9%. Besides, the growth was 97.9% in assay [7], 90.5% in assay [8], 95.7% in assay [9] and 108% in assay [10].

In the case of `Oc1c(Cl)cc(Cl)cc1C=NCC1CCC(CN=Cc2cc(Cl)cc(Cl)c2O)CC1` (stereo not given), the growth is 52.3% in assay [1]; 76.7% in [2]; 90% in [3]; 114% in assay [4]; 75.2% in [5]; 88.5% in [6]. Besides, the growth in [7] is 69.6%; in [8], 83.5%; in [9], 92.7%; in assay [10], 85.2%.

As for `CCCCCCN(CCCCCC)CCCNc1nccc2ccccc12`, the growth was -9.78% (active) in [1]; -22.8% (active) in assay [2]; 12% in [3]; 38.1% in [4]; 23.4% in assay [5]; 41.9% in [6]. Moreover, the growth in [7] is 12.5%; in [8], -6.31% (active); in assay [9] it was 12.4%; in assay [10] it was 19.4%.

For the compound `CCOc1ccc(C(C[N+](=O)[O-])Sc2ccccc2N)cc1` (stereo not given), the growth is 4.9% (active) in assay [1]; 6.92% (active) in assay [2]; 53.5% in assay [3]; 81.9% in [4]; 83.1% in assay [5]; 72.6% in [6]. For the same compound, the growth was -34.9% (active) in assay [7], 32.2% in [8], 43.6% in [9] and 72.6% in [10].

For the compound `O=[N+]([O-])c1ccc(Oc2ccccc2Cl)c([N+](=O)[O-])c1`, the growth in assay [1] was 1.58% (active); in assay [2], 78.4%; in assay [3], 93.2%; in assay [4], 116%; in [5], 56.4%; in assay [6], 99.8%. Moreover, the growth in assay [7] is 104%; in assay [8], 94.1%; in assay [9], 77.7%; in assay [10], 72.7%.

For the compound `O=C1C(=O)c2cccnc2-c2ncccc21`, the growth in assay [1] was -45.5% (active); in assay [2], -29.7% (active); in assay [3], -33% (active); in assay [4], -57.6% (active); in [5], -100% (active); in assay [6], -32.8% (active). The growth in assay [7] is -53.8% (active); in assay [8], -100% (active); in assay [9], -47.5% (active); in assay [10] it was -96.3% (active).

`c1ccc(-c2cc3cc4ccccc4cn3c2)cc1`: the growth in assay [1] is 67.4%; in assay [2] it was 66.4%; in assay [3], 85.4%; in assay [4] it was 112%; in [5] it was 76.4%; in assay [6], 92.2%. Besides, the growth in assay [7] was 79.7%; in [8] it was 88.9%; in [9], 88.2%; in [10] it was 91.7%.

Turning to `O=C(Cc1ccccc1)C(F)(F)F`, the growth is 94.7% in [1]; 106% in assay [2]; 103% in assay [3]; 99.5% in assay [4]; 106% in assay [5]; 101% in [6]. Further, the growth was 101% in assay [7], 101% in [8], 111% in [9] and 104% in [10].

`S=C=Nc1ccc(N2CCOCC2)cc1`: the growth in assay [1] was 71.2%; in [2], 87.8%; in [3], 102%; in assay [4], 97.6%; in assay [5], 106%; in assay [6], 93%. Also, the growth in assay [7] is 96.9%; in assay [8], 109%; in assay [9] it was 99.3%; in [10] it was 101%.

Consider `c1csc(-c2[nH]nc3c2CCc2ccccc2-3)c1`, for which the growth in [1] is 105%; in [2], 81.3%; in assay [3] it was 99.1%; in assay [4], 24.1%; in [5], 48.5%; in assay [6], 98.1%. Further, the growth is 67.2% in assay [7], 28.1% in assay [8], 90% in [9] and 98.7% in [10].

These data come from PubChem BioAssay (NCI).
